Source: PubChem BioAssay (NCI)
“And” between values parts separate entries of the source, which are not always exact repeats. Equal values may be shown once. This is part of a sample that, as a whole, favours compounds with a hit. Of some 79,000 tested, about 15% had one in any assay. The source made the active and inactive calls. No stated cut-off is given here; in the data, active means growth inhibition above about 70%; inactive means the rest.

What was measured:
[1] = NCI Yeast Anticancer Drug Screen. Data for the rad50 strain (AID 155);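 further: 0% = growth of vehicle-only cultures of the same strain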; conditions: S. cerevisiae rad50 strain growth inhibition, active compounds read high
Outline: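 DNA repair mutant yeast, compound exposure, growth read-out; inhibition is taken relative to vehicle.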

[2] = NCI Yeast Anticancer Drug Screen. Data for the mec2-1 strain (AID 157); conditions: S. cerevisiae mec2-1 strain, active compounds read high
Outline: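 Compounds were applied to mec2-1 yeast cells. Their growth was then compared with that of vehicle-treated cultures to give growth inhibition.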

[3] = NCI Yeast Anticancer Drug Screen. Data for the sgs1 mgt1 strain (AID 161);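 further: 0% = growth of cultures given vehicle only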; conditions: S. cerevisiae sgs1 mgt1 strain, active compounds read high
Outline: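 This yeast growth screen uses a strain with defined DNA-repair lesions; compound-treated growth is compared with vehicle-treated growth.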

[4] = NCI Yeast Anticancer Drug Screen. Data for the cln2 rad14 strain (AID 165);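 further: 0% = growth equal to vehicle treated cultures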; conditions: S. cerevisiae cln2 rad14 strain, active compounds read high
Outline: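 Strain: cln2 rad14 yeast, altered in cell cycle control and DNA damage repair. Read-out: growth inhibition vs vehicle.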

[5] = NCI Yeast Anticancer Drug Screen. Data for the bub3 strain (AID 167); conditions: S. cerevisiae bub3 mutant strain, active compounds read high
Outline: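 In this screen, a yeast mutant lacking normal mitotic checkpoint function is challenged with compound. Relative growth versus vehicle gives the inhibition value.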

[6] = NCI Yeast Anticancer Drug Screen. Data for the mlh1 rad18 strain (AID 175); conditions: S. cerevisiae mlh1 rad18 strain growth inhibition, active compounds read high
Outline: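 A repair-deficient yeast strain is exposed to test compound, and growth is scored relative to vehicle-treated controls.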

[7] = at 5.0 µM (retest, dose inferred, filed as 0.5)
[8] = at 50.0 µM (retest, dose inferred, filed as 5.0)

Measured: growth inhibition

C=Cc1c2ccccc2cc2ccccc12
active: [1]; [8] 82% | [1]; at 50.0 µM 86.2% | [2]; [8] 82% | [2]; at 50.0 µM 75.2% | [3]; at 50.0 µM 83.3% | [4]; at 50.0 µM 77% | [5]; at 50.0 µM 81.2% | [6]; [8] 74% | [6]; at 50.0 µM 75%
inactive: [1]; [7] 44% | [2]; [7] 42% | [3]; [7] 26% | [3]; [8] 31% | [4]; [7] 44% | [4]; [8] 60% | [5]; [7] 50% | [5]; [8] 36% | [6]; [7] 34%

N.N.N.N.N.N#N.[Cl-].[Os+7]
inactive: [1]; [7] 18% | [1]; at 50.0 µM 55.5% | [2]; [7] 17% | [2]; at 50.0 µM 59.4% | [3]; [7] 33% | [3]; at 50.0 µM 60.9% | [4]; [7] 14% | [4]; [8] 45% | [4]; at 50.0 µM 57.4% | [5]; [7] 30% | [5]; at 50.0 µM 59.1% | [6]; [7] 31%
active: [1]; [8] 78% | [2]; [8] 87% | [3]; [8] 90% | [5]; [8] 91% | [6]; [8] 89% | [6]; at 50.0 µM 74%

CCOc1cc(/C=C/[N+](=O)[O-])ccc1O
inactive: [1]; [7] -112% | [2]; [7] -44% | [2]; at 50.0 µM 65.8% | [3]; [7] -46% | [4]; [7] -52% | [4]; at 50.0 µM 55% | [5]; [7] -60% | [5]; at 50.0 µM 43.4% | [6]; [7] -93%
active: [1]; [8] 93% | [1]; at 50.0 µM 77.2% | [2]; [8] 73% | [3]; [8] 95% | [3]; at 50.0 µM 77.7% | [4]; [8] 75% | [5]; [8] 90% | [6]; [8] 94% | [6]; at 50.0 µM 96.6%

CCOC(=S)S
active: [1]; [8] 99% | [1]; at 50.0 µM 98.9% | [2]; [8] 100% | [2]; at 50.0 µM 99.6% | [3]; [8] 99% | [3]; at 50.0 µM 99.5% | [4]; at 50.0 µM 95.8% | [5]; [8] 99% | [5]; at 50.0 µM 99.2% | [6]; [8] 99% | [6]; at 50.0 µM 99.2%
inactive: [1]; [7] 43% | [2]; [7] 17% | [3]; [7] 4% | [4]; [7] 12% | [4]; [8] 66% | [5]; [7] 29% | [6]; [7] 31%

CCC[CH2][Sn]([N]=C=S)([N]=C=S)[N]=C=S.O=P(c1ccccc1)(c1ccccc1)c1ccccc1.O=P(c1ccccc1)(c1ccccc1)c1ccccc1
inactive: [1]; [7] -5% | [1]; [8] 27% | [1]; at 50.0 µM 50.3% | [2]; [7] -4% | [2]; [8] 15% | [2]; at 50.0 µM 61.2% | [3]; [7] -4% | [3]; [8] 46% | [4]; [7] -2% | [4]; [8] 10% | [4]; at 50.0 µM 23.1% | [5]; [7] -4% | [5]; [8] 33% | [5]; at 50.0 µM 46.2% | [6]; [7] -4% | [6]; [8] 44%
active: [3]; at 50.0 µM 83.2% | [6]; at 50.0 µM 75.3%

Nc1ccc(N=Nc2ccccc2)cc1
active: [1]; [8] 76% | [3]; [8] 92% | [6]; [8] 78% | [6]; at 50.0 µM 82.5%
inactive: [1]; [7] 1% | [1]; at 50.0 µM 69.7% | [2]; [7] -4% | [2]; [8] 37% | [2]; at 50.0 µM 17.6% | [3]; [7] 1% | [3]; at 50.0 µM 37.4% | [4]; [7] 5% | [4]; [8] 50% | [4]; at 50.0 µM 3.25% | [5]; [7] 3% | [5]; [8] 43% | [5]; at 50.0 µM 37.4% | [6]; [7] 1%

ClC1=NSSC1(Cl)Cl
active: [1]; [8] 96% | [1]; at 50.0 µM 90.4% | [2]; [8] 99% | [2]; at 50.0 µM 92.5% | [3]; [8] 99% | [3]; at 50.0 µM 91.2% | [4]; [8] 78% | [4]; at 50.0 µM 87.7% | [5]; [8] 99% | [5]; at 50.0 µM 90.3% | [6]; [8] 90% | [6]; at 50.0 µM 92.2%
inactive: [1]; [7] 16% | [2]; [7] 16% | [3]; [7] 18% | [4]; [7] 20% | [5]; [7] 21% | [6]; [7] 17%

Cc1cc(N(CCCl)CCCl)ccc1C=Nc1ccc(-c2csc(COc3ccccc3)n2)c(Cl)c1
active: [1]; [8] 93% | [1]; at 50.0 µM 94% | [2]; [8] 90% | [2]; at 50.0 µM 95.6% | [3]; [8] 95% | [3]; at 50.0 µM 95% | [4]; [8] 94% | [4]; at 50.0 µM 89.1% | [5]; [8] 91% | [5]; at 50.0 µM 90.3% | [6]; [8] 94% | [6]; at 50.0 µM 94.5%
inactive: [1]; [7] 4% | [2]; [7] -13% | [3]; [7] 23% | [4]; [7] -10% | [5]; [7] 6% | [6]; [7] 52%

O=C(O)CN(CCN(CC(=O)O)CC(=O)O)CC(=O)O
active: [2]; [8] 70% | [3]; [8] 74% | [6]; [8] 70%
inactive: [1]; [7] 8% | [1]; [8] 69% | [1]; at 50.0 µM 27.9% and 13.8% and 43.4% | [2]; [7] 14% | [2]; at 50.0 µM 42.2% and 20% and 30.6% | [3]; [7] 11% | [3]; at 50.0 µM 65.8% and 26.2% and 57.2% | [4]; [7] -3% | [4]; [8] 49% | [4]; at 50.0 µM -14.9% and -22.5% and 17.4% | [5]; [7] 10% | [5]; [8] 66% | [5]; at 50.0 µM 60.7% and 38% and 53.3% | [6]; [7] 6% | [6]; at 50.0 µM 44.4% and 24.2% and 46.9%
